Screening results: PubChem BioAssay, several laboratories
An excerpt weighted towards active compounds, which were near 4.2% of everything screened.
MITF TRPM1 HTS – activators of MITF-driven TRPM1 promoter activity in SK-MEL-5 cells. activation, % at 12.5 µM. hit rate 0.75% among 300,000. SK-MEL-5 TRPM1-promoter luciferase, 24 h; % of positive control, neutral wells = 0;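 active = mean activation of at least 80% with every replicate also reaching 80%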
Wnt bcat act – Wnt/beta-catenin pathway activation | hit rate 1.2% among 300,000 | activation, % at 9.35 µM | Wnt/beta-catenin reporter cell assay, activator, plate reader; in the data active = activation above about 30%, passing the limit was not always enough
GAA850 FXN act – activators of GAA850 frataxin (FXN) promoter | hit rate 0.56% among 360,000 | AID 540364 | HEK293 lucGAA850 FXN promoter luciferase reporter, 24 h; percent of 10 µM SAHA response | activation, % at 6 µM;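 active = activation above the average of all compounds screened plus 3 SD, cutoff fixed separately per campaign, cut at about 7.5% in these data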
AHR activator – activators of human aryl hydrocarbon receptor; P35869; AHR-responsive luciferase reporter cells, luminescence; activation, % at 5 µM; hit rate 2.5% among 320,000; AID 2796; in the data active = activation above about 47%
esBAF inh – SWI/SNF esBAF complex inhibition | hit rate 2% among 350,000 | reporter increase, % at 12.5 µM | mouse ES cells, Bmi1-luciferase knock-in reporter, 24 h; 100% = twice the neutral-well signal; in the data active = activation above about 40%;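 also: a rise in the Bmi1 reporter signal indicates esBAF inhibition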
GAA30 counter – counter-screen for GAA850 frataxin promoter activators: GAA30 promoter activation; shares compounds with GAA850 FXN act; HEK293 lucGAA30 FXN promoter luciferase, 24 h; DMSO = 0%, 5 µM ipriflavone = 100%; activation, % at 6 µM; hit rate 66% among 1,900; AID 588350;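 active = mean activation above the mean of solvent-only control wells plus 3 SD, cut at about 22% in these data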;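 also: counterscreen of GAA850 promoter hits where activity marks nonselective or luminescence artifacts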
FXN GAA850 conf – confirmation of GAA850 frataxin (FXN) promoter activators; shares compounds with GAA850 FXN act; HEK293 lucGAA850 FXN promoter luciferase reporter, 24 h; 100% = activation by SAHA; activation, % at 6 µM; hit rate 86% among 1,900; AID 588351;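 active = mean activation above a set limit taken from the primary screen, cut at about 8% in these data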
Hits are given with their value.

`O=C1NCCN1Cc1ccccc1` gave MITF TRPM1 HTS inactive, GAA850 FXN act 8.6, AHR activator inactive, esBAF inh inactive, GAA30 counter inactive and FXN GAA850 conf inactive.
For CCOC(=O)c1ccc(NC2=CC(=O)C(=O)c3ccccc32)cc1 the results were MITF TRPM1 HTS inactive, GAA850 FXN act inactive, AHR activator inactive and esBAF inh inactive.
`Cc1cccc(/C=N/NC(=O)c2cccc(Cl)c2)n1` gave MITF TRPM1 HTS inactive, Wnt bcat act inactive, GAA850 FXN act 7.6, AHR activator inactive, esBAF inh inactive, GAA30 counter inactive and FXN GAA850 conf inactive.
For O=C(NCc1ccccn1)[C@@H]1[C@@H](CO)[C@@H]2Cn3c(cccc3=O)[C@@H]2N1CCc1ccccc1 the results were esBAF inh inactive.
O=C(NCCc1ccccc1)c1ccccc1Cl was read as MITF TRPM1 HTS inactive, Wnt bcat act inactive, GAA850 FXN act inactive, AHR activator inactive and esBAF inh inactive.
Screening CC(=O)N1CCN(c2nnc(-c3ccccc3)c3ccccc23)CC1 returned MITF TRPM1 HTS inactive, Wnt bcat act inactive, GAA850 FXN act inactive, AHR activator inactive and esBAF inh inactive.
Cn1c2ccccc2c(=O)c2ccc(C#CC3(N)CCCCC3)cc21 was read as MITF TRPM1 HTS inactive, Wnt bcat act inactive, GAA850 FXN act 10, AHR activator inactive, esBAF inh inactive, GAA30 counter 49 and FXN GAA850 conf 46.
Cc1ccc(NC(=O)CSCC(=O)Nc2ccccc2N2CCCCC2)cc1 was read as MITF TRPM1 HTS inactive, Wnt bcat act inactive, GAA850 FXN act 12, AHR activator inactive, esBAF inh inactive, GAA30 counter inactive and FXN GAA850 conf 13.
`CSc1ncccc1-c1nc2ccccc2[nH]1` gave MITF TRPM1 HTS inactive, Wnt bcat act inactive, GAA850 FXN act inactive, AHR activator inactive and esBAF inh inactive.
CCOc1cc(N2CCOCC2)c(OCC)cc1NC(=O)c1[nH]c(C)c(C(C)=O)c1C was read as MITF TRPM1 HTS inactive, Wnt bcat act inactive, GAA850 FXN act inactive, AHR activator inactive and esBAF inh inactive.
CN(C)C(=O)[C@H]1[C@H](CO)[C@H]2Cn3c(ccc(C4=CCCCC4)c3=O)[C@H]2N1Cc1ccccn1 was read as esBAF inh inactive.
Screening O=C(NNC(=S)Nc1ccccc1)c1cccs1 returned MITF TRPM1 HTS inactive, GAA850 FXN act 8.3, AHR activator inactive, GAA30 counter 74 and FXN GAA850 conf 29.
`CCOC(=O)/C(C#N)=C/Nc1ccccc1OC` gave MITF TRPM1 HTS 116.8, GAA850 FXN act 8.0, AHR activator inactive, esBAF inh 47.4, GAA30 counter 91.8 and FXN GAA850 conf 28.5.
`O=C(C1COc2ccccc2O1)N1CCc2ccccc21` (stereo not drawn) gave MITF TRPM1 HTS inactive, GAA850 FXN act 8.0, AHR activator inactive, esBAF inh inactive, GAA30 counter 73 and FXN GAA850 conf 32.
For CCOC(=O)c1oc2ccccc2c1NC(=O)C(C)(C)C the results were MITF TRPM1 HTS inactive, Wnt bcat act inactive, GAA850 FXN act inactive and AHR activator inactive.
For Oc1ccc(-c2csc(-c3cccnc3)n2)cc1O the results were MITF TRPM1 HTS inactive, Wnt bcat act inactive, GAA850 FXN act 14, AHR activator inactive, GAA30 counter 62 and FXN GAA850 conf 31.
For OC(COc1ccc2ccccc2c1)Cn1ccnc1 (stereo not drawn) the results were MITF TRPM1 HTS inactive, GAA850 FXN act inactive, AHR activator inactive and esBAF inh inactive.
For COc1ccc(S(=O)(=O)Nc2ccc3c(c2)CC(=O)N([C@@H](C)CO)C[C@@H](C)[C@@H](CN(C)S(=O)(=O)c2cccs2)O3)cc1 the results were esBAF inh inactive.
For C[C@@H]1CCCCO[C@H](CN(C)C)[C@@H](C)CN([C@H](C)CO)C(=O)c2cc(NC(=O)Nc3ccc4c(c3)OCO4)ccc2O1 the results were esBAF inh inactive.
